Source: PubChem (Broad Institute)
DUX4 txn inh: inhibitors of DUX4-driven ZSCAN4 reporter expression, primary screen, 293T cells, Gaussia and Italica luciferase; 293T-iDUX4 ZSCAN4-Gaussia luciferase reporter, 24 h; stronger effect = lower value; activity change, negative = inhibition, % (test concentration not listed); 37,000 compounds, 0.8% hits; AID 1224904, 2016;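 active = mean inhibition of at least 10% in the main channel, exceeding the control channel by a set limit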
Hits are given with their value; - = inactive; ! = a repeat was not active. Only a selection was taken, and hits are over-represented in it overall.

SMILES	DUX4 txn inh
O=C(Cc1cccnc1)N1CCCCN2[C@@H](CO)[C@@H](c3ccc(C#CC4(O)CCCC4)cc3)[C@@H]2C1	-
C/C=C/c1ccc(C2[C@@H]3CN(C(=O)C4CCCC4)C[C@H]2N3)cc1 (stereo not given in full)	-
C/C=C/c1ccc(C2[C@@H]3CN(Cc4ccccn4)C[C@H]2N3)cc1 (stereo not given in full)	-
COC(=O)[C@H]1[C@H](CO)[C@H]2Cn3c(ccc(-c4ccccc4)c3=O)[C@@H]1N2CC1CCOCC1	-
N#Cc1ccc(-c2ccc([C@@H]3[C@@H](CO)N4CCCCN(C(=O)Cc5ccccc5)C[C@H]34)cc2)cc1	-
O=C(Cc1ccncc1)N1CCCCN2[C@H](C1)[C@H](c1ccc(C#Cc3ccccc3F)cc1)[C@@H]2CO	-63
COC(=O)[C@@H]1[C@@H](CO)[C@@H]2Cn3c(ccc(-c4ccncc4)c3=O)[C@H]1N2S(=O)(=O)c1ccccc1F	-
O=C(Cc1ccccc1)N1CCCCN2[C@H](CO)[C@@H](c3ccc(C#CC4(O)CCCC4)cc3)[C@H]2C1	-
C/C=C/c1ccc(C2[C@H]3CNC[C@@H]2N3Cc2ccccn2)cc1 (stereo not given in full)	-
C/C=C/c1ccc(C2[C@@H]3CN(C(C)=O)C[C@H]2N3)cc1 (stereo not given in full)	-21!
